Assay outcomes deposited in PubChem BioAssay by National Center for Advancing Translational Sciences (NCATS).
An excerpt weighted towards active compounds, which were near 12% of everything screened.
NS1 function inh: blocks influenza NS1 protein function. 270,000 compounds, 0.4% hits. AID 2326. Potency, µM (doses to about 46.1 µM), for inactives: at the highest dose activity, positive = more growth; calls by dose curve; note: actives are rising curves; nearly all actives have a fitted effect of over 50% in size
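OD600 was taken as the measure of yeast growth restored by compound in an NS1-expressing S. cerevisiae strain. Cells had been washed out of glucose medium and diluted 1:100 into galactose -URA medium, pH 6.0.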
SARS PLP yeast: blocks SARS-CoV papain-like protease in a yeast assay. AID 485353. Potency, µM (series often up to 32.9 µM), without a hit: at the highest dose activity, positive = growth rescue, hits mostly activators. S. cerevisiae expressing SARS-CoV PLpro, growth rescue. 330,000 compounds, 0.19% hits; calls by dose curve; note: 0% is about no effect; nearly all actives have a fitted effect of over 55% in size
HCV inhibitor: inhibitors of hepatitis C virus infection; Huh7.5.1 HCVcc-Cre infection, luciferase reporter, 44 h; Potency, µM (highest dose often 41.8 µM), for inactives: at the top dose activity change, negative = inhibition, most hits filed as inhibitors; 340,000 compounds, 3.4% hits; note: % is set by controls: 0 for no effect and ±100 for the full control effect
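Cells (1,000/well) were plated 4 h before compound, then infected with HCVcc-Cre virus (~0.5 moi). After 44 h further culture, infection was read as luciferase luminescence following a 15 min substrate incubation at room temperature.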
Pf growth 96h: inhibits malaria parasite growth, 96 h; 320,000 compounds, 6.9% hits; Potency, µM (series often up to 28.7 µM), for the others: at the top dose activity change, negative = inhibition, hits mostly inhibitors; AID 504834; P. falciparum luciferase reporter growth, 96 h; note: % is set by controls: 0 for no effect and ±100 for the full control effect
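P. falciparum expressing integrated firefly luciferase grown in erythrocytes (2% hematocrit, 0.05% parasitemia final) with compounds for 96 hours at 37 C, 5% CO2. Growth inhibition read as loss of luminescence after adding luciferase detection reagent.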
AMA1 RON2 block: AMA1-RON2 (P. falciparum) interaction inhibition; AlphaScreen AMA1-biotinylated RON2 peptide binding; AID 720542; 360,000 compounds, 0.2% hits; Potency, µM (top dose mostly 58.2 µM), without a hit: at the highest dose activity change, negative = inhibition, most hits filed as inhibitors;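 note: 0% = vehicle wells and -100% = peptide control; nearly all actives have a fitted effect of over 45% in size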
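AMA1 (3D7) with his tag at 25 nM final met compounds first, then biotinylated RON2 peptide at 25 nM; detection used donor plus acceptor beads, 10 µg/mL apiece, read by AlphaScreen after 30 min at room temperature.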
Pf growth 48h: inhibits P. falciparum growth in the first generation, 48 h | P. falciparum luciferase growth in erythrocytes, 48 h | Potency, µM (highest dose often 28.7 µM), inactives show at the top dose activity change, negative = inhibition, hits mostly inhibitors | 310,000 compounds, 5.9% hits | AID 504832; note: % is set by controls: 0 for no effect and ±100 for the full control effect
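Luminescence readout; reporter = integrated firefly luciferase in P. falciparum. RBC culture at 2% hematocrit, 0.1% parasitemia final, 37 C/5% CO2; decreased signal taken as growth inhibition.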
* hit, by the source's call; ? = inconclusive; . = no result given; ! = not confirmed by another sample; [ ] = dose if it differs, or a comment. Unless noted, calls come from the whole dose curve; as a rule, active = well fitted curve in the direction sought with a large enough effect; inconclusive = small, poorly fitted or top-dose-only effect, or another doubt; inactive = no such curve, though single readings can be large; an effect the other way counts as inactive or inconclusive. Potency is the fitted concentration of half-maximal effect.

SMILES | NS1 function inh | SARS PLP yeast | HCV inhibitor | Pf growth 96h | AMA1 RON2 block | Pf growth 48h
O=C(CCN1CCN(Cc2ccccc2)CC1)NNC(=O)Nc1cccc([N+](=O)[O-])c1 | 6.4% | 2.4% | -10.5% | 13.1µM* | 35.8% | 9.8%
CCCn1c(=O)c2ccccc2n2c(SCc3nc4ccccc4s3)nnc12 | -1.3% | 3.3% | -26.1% | 10.4µM* | 2.4% | 103.5%
Cc1ccc(/C=N/NC(=O)CSc2nc3ccccc3c(=O)n2-c2ccccc2C)s1 | 4.1% | 13.9% | ? | 11.7µM* | 3.4% | -29.7%
CCOC(=O)c1c(C)n(CC(O)c2ccccc2)c2ccc(O)cc12 (configuration not stated) | -16.4% | 3.2% | ? | 11.7µM* | -3.7% | 11.7µM*
Cc1ccc2[nH]c3c(c2c1)CN(C(=O)CN1CCCc2ccccc21)CC3 | 2.9% | 1.2% | ? | 4.65µM* | -18.0% | 4.15µM*
Cn1c(=O)c(C(=O)COC(=O)c2cc(C3CC3)nc3ccccc23)c(N)n(Cc2ccccc2)c1=O | -1.1% | -9.3% | 3.55µM* | 9.28µM* | 10.1% | ?
O=C1COc2ccc(C(=O)COC(=O)c3cc(S(=O)(=O)NCc4ccccc4)ccc3O)cc2N1 | 1.8% | -1.2% | 9.9% | ? | -1.2% | -1.1%
COc1ccc(CN(C)C(=O)CCl)cc1 | . | -0.7% | ? | 10.4µM* | -3.4% | 13.1µM*
Oc1ccc(-c2nc3ccc4ccccc4c3c3c2CCC3)cc1O | 9.5% | -53.3% | ? | 6.3% | -5.9% | 14.7µM*
COc1ccc(CCNC(=O)CSc2nnc(-c3ccc(F)cc3)c3ccccc23)cc1OC | -7.4% | -4.4% | -10.1% | 5.22µM* | -3.2% | 9.28µM*
CC(OC(=O)c1cccc(S(=O)(=O)N2CCCC2)c1)C(=O)c1ccccc1 (configuration not stated) | 2.0% | -5.2% | 18.2% | 30.8% | -8.8% | 17.9%
Oc1ccc(C2NCc3ccccc3-n3cccc32)cc1Cl (configuration not stated) | -15.5% | -7.2% | 15.7% | 31.4% | -19.1% | 0.657µM*
Cc1ccc(NC2CCCN(C(=O)CCc3ccncc3)C2)cc1C (configuration not stated) | -31.0% | -12.6% | 1.6% | -12.5% | -3.5% | -6.6%
Nc1cccc(S(=O)(=O)Nc2ccccc2)c1 | 4.1% | 0.8% | -1.8% | 16.3%[5.75 µM] | 6.1% | 1.8%
COC(=O)C1=C(c2cccc(OC)c2OC)C[C@@H]2CC[C@H]1N2C(=O)NCc1ccc(F)cc1 | . | . | -29.0% | . | 10.1% | .
Cn1c(=O)c(C(=O)COC(=O)c2cc(-c3ccco3)nc3ccccc23)c(N)n(CC2CC2)c1=O | ? | 0.6% | -17.3%[8.37 µM] | 8.28µM* | . | ?
Cc1ccc(C)c(OCC(O)CN2CCCCC2C)c1 (configuration not stated) | 0.5% | -0.3% | ? | 10.4µM* | -3.0% | ?
CCCCCCCCCCCCCCCCC(C(=O)O)C(O)(CC(=O)O)C(=O)O (configuration not stated) | . | . | . | -21.8% | . | -4.8%
Cc1ccc(-n2c(C)cc(C(=O)OCC(=O)N(CC(C)C)C3CCS(=O)(=O)C3)c2C)cc1 (configuration not stated) | 2.8% | 10.2% | 1.8% | 58.1% | -11.6% | -90.8%
CC12CCC3C(CC=C4CC(O)CCC43C)C1C/C(=C\N1CCCC1)C2=O (configuration not stated) | -31.2% | -1.3% | . | 13.3% | . | 0.4%
O=C(N/N=C/c1ccc(N2CCOCC2)cc1)c1ccccc1OCCOc1ccccc1 | . | -2.7% | 8.91µM* | ? | -2.3% | ?
O=C(c1ccccc1)c1ccc(OCC(O)CN2CCCCC2)cc1 (configuration not stated) | 3.3% | 7.4% | ? | . | 4.7% | ?
Clc1ccc2c(N3CCOCC3)ccnc2c1 | 2.9% | -3.5% | ? | 11.4% | -10.2% | 9.4%
CCc1nc2ccc(C(=O)NCCCN3CCN(c4ccccc4F)CC3)cc2nc1CC | -0.3% | -0.4% | 4.47µM* | ? | -0.8% | ?
C=CCn1c(Sc2ncc([N+](=O)[O-])s2)n[nH]c1=O | -34.8% | -4.5% | 6.31µM* | 10.4µM* | 3.0% | ?
SMILES | NS1 function inh | SARS PLP yeast | HCV inhibitor | Pf growth 96h | AMA1 RON2 block | Pf growth 48h
CC1CCCCN1C(=O)Cn1cc(C#N)c2ccccc21 (configuration not stated) | 6.1% | -13.8% | -5.2% | 6.1% | 2.5% | -18.1%
NC(=O)C1CCN(c2ccnc3cc(Cl)ccc23)CC1 | 4.7% | 0.2% | 9.7% | 11.7µM* | -3.4% | ?
COC(=O)CCC(=O)N1CCC(CCC(=O)NCc2ccc(F)cc2)CC1 | 7.0% | -0.9% | -1.9% | 5.22µM* | -0.5% | -5.8%
COc1ccc(NC(=O)Nc2ccc3c(c2)CCC3)cc1 | 0.1% | 2.9% | 11.7% | 56.7% | 0.0% | 32.5%
COc1ccc(C(C)=O)cc1CSc1nc2ccccc2c(=O)n1-c1ccccc1C | ? | -23.3% | ? | 2.33µM* | -12.0% | 11.7µM*
CCOc1cc(N)c(Cl)cc1C(=O)NCC1CN(Cc2ccc(F)cc2)CCO1 (configuration not stated) | . | . | ? | 6.01µM* | 8.6% | 7.57µM*
Cc1cc(C)nc(SCC(=O)c2ccc(O)c(O)c2)n1 | ? | 0.2% | -24.8% | 2.7% | 27.4% | ?
Cc1ncccc1C(=O)N1CCCC(CNC(=O)C2(c3ccc(Cl)cc3)CC2)C1 (configuration not stated) | 0.9% | 1.5% | 13.2% | ? | -5.9% | -1.1%
COC(=O)C1=C(c2ccc(OCc3ccccc3)cc2)C[C@@H]2CC[C@H]1N2C(=O)NCc1ccc(C(C)(C)C)cc1 | . | . | . | . | -0.7% | .
COc1ccc(N2CCN(CC(O)COC(c3ccc(F)cc3)c3ccc(F)cc3)CC2)cc1 (configuration not stated) | -2.5% | -0.5% | ? | 14.7µM* | 28.2µM* | 9.28µM*
Cc1ccc(C)c(OCC(O)CN2C(C)CCCC2C)c1 (configuration not stated) | 1.0% | 3.8% | 12.6µM* | . | -12.0% | ?
CC(C)/C(=N\NS(=O)(=O)c1ccc(Br)cc1)c1cccs1 | -30.9% | -4.0% | 4.7% | ? | 6.1% | 19.7%
CN(Cc1ccc(Cl)s1)C(=O)CCl | . | -4.2% | ? | 1.47µM* | 9.7% | 9.28µM*
CCCCCC(C(=O)O)C(C)CC(=O)NC1CCCCC1 (configuration not stated) | ? | 4.4% | 3.6% | 13.1µM* | 8.7% | 11.8%
COc1cccc(NC(=O)CN2C(=O)COc3ccc(S(=O)(=O)N4CCC(C)CC4)cc32)c1 | -0.4% | 0.5% | -21.2% | -11.1% | -2.9% | ?
CN(C)CCCNc1cc(C(C)(C)C)nc2c(-c3ccc(Cl)cc3)cnn12 | 8.5% | -0.9% | 10µM* | ? | 43.9% | ?
Cc1ccc(C)c(OCC(O)CNC2CCCC2)c1 (configuration not stated) | 6.3% | 0.2% | -2.0% | ? | 9.5% | ?
Cc1ccc2[nH]c3c(c2c1)CN(C(=O)CN1CCCCC1)CC3 | -2.1% | -4.1% | ? | -3.5% | -7.9% | ?
